Hit rate of the full screen: of about 5,500 compounds, about 2,000 (36%) were called active. Inconclusive results (about 18%) are left out. No stated cut-off is given here; in the data, active means normalized growth mostly below about 0.91 (no sharp cut-off); inconclusive means no clear call, values can overlap the other calls; inactive means mostly above about 0.92. The list shows a part of the results.
Assay: chemical genetic growth profiling, strain panel (AID 1159580);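 further: tested at 20 µM; growth read once vehicle control cultures reached saturation at 30 °C; 1 = growth at the plate median or of vehicle wells; lower values mean less growth of the strain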
Conditions: S. cerevisiae deletion strains, growth OD

Measured: normalized growth

O=c1[nH]c2cc([N+](=O)[O-])c([N+](=O)[O-])cc2[nH]c1=O
inactive: locus YAL013W, strain DEP1, active compounds read low 0.998 | locus YAL040C, strain CLN3, active compounds read low 1.03 | locus YCL061C, strain MRC1 (second series), active compounds read low 1 | locus YDR363W, strain ESC2, active compounds read low 0.986 | locus YER002W, strain NOP16, active compounds read low 0.996 | locus YGR078C, strain PAC10, active compounds read low 1 | locus YGR229C, strain SMI1, active compounds read low 0.977 | locus YJR075W, strain HOC1, active compounds read low 0.987 | locus YMR263W, strain SAP30, active compounds read low 1 | locus YNL128W, strain TEP1, active compounds read low 1.01 | locus YNL153C, strain GIM3, active compounds read low 1.01 | locus YNL175C, strain NOP13, active compounds read low 1.01 | locus YNL197C, strain WHI3, active compounds read low 0.989 | locus YNL224C, strain SQS1, active compounds read low 0.989 | locus YNL322C, strain KRE1, active compounds read low 0.986 | locus YOR083W, strain WHI5 (second series), active compounds read low 0.969 | locus YPL055C, strain LGE1, active compounds read low 0.988 | locus YPL241C, strain CIN2, active compounds read low 1

From PubChem BioAssay AID1159580 (chemical genetic matrix, 2015)
